Drawing on PubChem BioAssay (NCI), this text covers growth inhibition for 40 compounds.

This is part of a sample that, as a whole, favours compounds with a hit. Of some 79,000 tested, about 15% had one in any assay. Activity calls are given as the source filed them. No stated cut-off is given here; in the data, active means growth inhibition above about 70%; inactive means the rest.

The assay in a line: NCI Yeast Anticancer Drug Screen. Data for the sgs1 mgt1 strain (AID 161).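 Further: 0% = growth of cultures given vehicle only.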 Particulars: S. cerevisiae sgs1 mgt1 strain, at 50.0 µM (retest, dose inferred, filed as 5.0), active compounds read high. Put shortly:
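Compounds are added to genetically altered yeast, and growth is compared with cultures given vehicle alone to give percent inhibition.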
With `CCCC(C)(COC(N)=O)COC(=O)NC1CC1` (stereo not given), the growth inhibition is 0% (inactive).

Turning to `O=C(O)C(CSC(c1ccccc1)c1ccccc1)NC(=O)C(c1ccccc1)c1ccccc1` (stereo not given), the growth inhibition is 86% (active).

With `CC1=CC2CC(C)=C(CC[C@]3(C)CC[C@H]([C@@H](C)C(=O)O)OO3)C(C)(C)C2CC1` (stereo not given in full), the growth inhibition was 99% (active). For `O=[N+]([O-])/C=C/c1c(Cl)cccc1Cl` the value was 99% (active). Consider `O=[n+]1c2ccccc2n([O-])c2ccccc21.[Cl][Cu][Cl]`, for which the growth inhibition is 98% (active). For `CC(=O)C(CN1CCOCC1)C(c1ccccc1)c1c(O)c2ccccc2oc1=O` (stereo not given) the value was 80% (active); for `CC(C)c1oc(=O)cc2c1C(O)C1OC(=O)C3(C)C(O)C4OC4C2(C)C13` (stereo not given), 72% (active). For `C#CCN1C(=O)N(CC#C)C(=O)C(CC#C)(C(CC=C)c2ccccc2)C1=O` (stereo not given) the value was 97% (active).

Regarding `COC(=O)C1c2c(C)cc3n2C(C=CC3)C1C(=O)OC` (stereo not given), the growth inhibition is 24% (inactive).

For the compound `[Cl][Hg][c]1ccc(Cl)s1`, the growth inhibition is 100% (active).

Turning to `N#CC(Cl)(Cl)CCl`, the growth inhibition was 42% (inactive).

With `O=C1CCC(=O)N1SC(Cl)(Cl)Cl`, the growth inhibition was 6% (inactive). Under `CCCC(=O)O.CCCC(=O)O.CCCC(=O)O.CCCC(=O)O.[Rh].[Rh]` stands 59% (inactive). Under `CC(CCC/C=C/CCCN(C)C(=N)N)CC(C)C1OC(=O)C(C)C(O)/C=C/C(C)C(O)C(C)C(O)C(C)C(O)CCCC(O)CC2(O)OC(CC(OC(=O)CC(=O)O)CC(O)CC(O)C(C)C(O)/C=C/C=C/C1C)CC(O)C2O` (stereo not given) stands 99% (active); under `OC(CN(CCCl)CCCl)C(O)C(O)C(O)CN(CCCl)CCCl` (stereo not given), 33% (inactive); under `O=[N+]([O-])c1ccc(CS(=O)(=O)C(Cl)Cl)o1`, 79% (active). Under `CC(C)c1cc([N+](=O)[O-])cc([N+](=O)[O-])c1O` stands 87% (active).

On to `O=P(c1cccc(C(F)(F)F)c1)(c1cccc(C(F)(F)F)c1)c1cccc(C(F)(F)F)c1.O=P(c1cccc(C(F)(F)F)c1)(c1cccc(C(F)(F)F)c1)c1cccc(C(F)(F)F)c1.[Cl][Sn]([Cl])([Cl])[Cl]`, for which the growth inhibition is 79% (active).

Regarding `COc1cc(N(CC(C)Br)CC(C)Br)ccc1N=Nc1ccccc1C(=O)O` (stereo not given), the growth inhibition is 95% (active). Under `C(=P(c1ccccc1)(c1ccccc1)c1ccccc1)[P+](c1ccccc1)(c1ccccc1)c1ccccc1.[Cl][Fe]([Cl])([Cl])[Br]` stands 99% (active); under `COc1ccc2c(c1)CCC(N1CCCC(=O)C1)C2` (stereo not given), 26% (inactive); under `C1CCNCC1.O=C([CH-]C(=O)C(F)(F)F)c1ccc2c(c1)C(=O)c1ccccc1-2.O=C([CH-]C(=O)C(F)(F)F)c1ccc2c(c1)C(=O)c1ccccc1-2.O=C([CH-]C(=O)C(F)(F)F)c1ccc2c(c1)C(=O)c1ccccc1-2.O=C([CH-]C(=O)C(F)(F)F)c1ccc2c(c1)C(=O)c1ccccc1-2.[Eu+3]`, 58% (inactive). Under `O=C1C(=O)C(Br)(Br)C(Br)=C1Br` stands 5% (inactive); under `CN(C)C(=S)Nc1nnc(NC23CC4CC(CC(C4)C2)C3)s1`, 60% (inactive); under `C[CH2][Hg]`, 99% (active). Under `c1cc2n[pH]nc2cn1` (stereo not given) stands -6% (inactive); under `CCC[CH2][Sn]1([CH2]CCC)[O]CC(Cc2ccccc2)[O]1` (stereo not given), 98% (active). In the case of `Clc1ccccc1C#[C][Hg][C]#Cc1ccccc1Cl`, the growth inhibition is 95% (active). Under `CC12CCC3C(CC=C4CC(SC(=N)N)CCC43C)C1CCC2=O` (stereo not given) stands 72% (active). For `COc1ccccc1/C=C/[N+](=O)[O-]` the value was 99% (active); for `ClC(CN1CCCCC1)C(Cl)c1ccccc1` (stereo not given), 53% (inactive); for `CCC[CH2][Sn]1([CH2]CCC)[O]CC(CN2CCCCC2)[O]1` (stereo not given), 95% (active). For `COC1OC(CO)C(O)C(O)[CH]1[Hg][Cl]` (stereo not given) the value was 100% (active); for `ClC1=C(Cl)C2(Cl)C(Cl)CC1(Cl)C2(Cl)Cl` (stereo not given), -24% (inactive); for `[Hg][c]1ccccc1`, 52% (inactive).

With `O=[N+]([O-])c1cccc(SC(Cl)(Cl)Cl)c1`, the growth inhibition is 99% (active). Under `CC1=C(O)C(=O)C=C2C1=CC=C1[C@@]2(C)CC[C@@]2(C)[C@@H]3C[C@](C)(C(=O)O)CC[C@]3(C)CC[C@]12C` stands 99% (active); under `CCC[CH2][Sn]1([CH2]CCC)[O]C2C(O)OC(CO)C(O)C2[O]1` (stereo not given), 99% (active); under `O=[As]c1ccccc1O` (stereo not given), 98% (active).

In the case of `CC[PH+](CC)CC.[Cl][Au]`, the growth inhibition was 98% (active).
